This note sets out measurements from PubChem BioAssay (Tox21).

Records with an inconclusive call do not appear. Values without a mark were called inactive. Activity calls are given as the source filed them. Calls come from the whole dose curve.
% is set by controls: 0 for no effect and ±100 for the full control effect; potency is the fitted concentration of half-maximal effect.

The target in this test is 5-hydroxytryptamine receptor 2A (Homo sapiens) (UniProt P28223). Put plainly: 5-hydroxytryptamine receptor 2A (HTR2A) small molecule antagonists, cell-based qHTS assay (AID 1963586). Note: nearly all actives have a fitted effect of over 45% in size. The note with it: HTR2A-CHO cells, DOI-induced calcium flux, fluorescence; series mostly up to 61.5 µM; activity, negative = inhibition: at the top concentration. The text has this: National Center for Advancing Translational Sciences [NCATS]
Sequence of 5-hydroxytryptamine receptor 2A (Homo sapiens) (P28223 whole entry, looked up): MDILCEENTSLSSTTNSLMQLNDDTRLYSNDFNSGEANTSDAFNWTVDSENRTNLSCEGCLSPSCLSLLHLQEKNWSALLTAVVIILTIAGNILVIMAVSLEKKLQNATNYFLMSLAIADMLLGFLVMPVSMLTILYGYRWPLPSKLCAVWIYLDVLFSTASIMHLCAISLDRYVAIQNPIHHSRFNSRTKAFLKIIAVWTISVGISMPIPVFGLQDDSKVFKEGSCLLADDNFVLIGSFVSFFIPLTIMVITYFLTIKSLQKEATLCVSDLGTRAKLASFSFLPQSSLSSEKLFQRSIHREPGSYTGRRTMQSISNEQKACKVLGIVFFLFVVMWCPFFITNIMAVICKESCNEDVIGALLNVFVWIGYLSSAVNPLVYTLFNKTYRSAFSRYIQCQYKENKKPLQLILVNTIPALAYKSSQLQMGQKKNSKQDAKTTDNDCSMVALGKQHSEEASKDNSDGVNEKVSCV
Division of Preclinical Innovation [DPI]
U.S. Environmental Protection Agency [EPA]
National Institutes of Environmental Health Sciences [NIEHS]
National Toxicology Program [NTP]
U.S. Food and Drug Administration [FDA]
The HTR2A receptor is a subtype of the 5-HT2 receptor that belongs to the serotonin receptor family and is a G protein-coupled receptor (GPCR). The HTR2A-CHO cell line stably expressing human 5-hydroxytryptamine receptor 2A (HTR2A) can be used for screening antagonists of interactions between 5-HT2 and its ligands. The HTR2A-CHO calcium flux assay is a homogeneous fluorescence-based assay for detecting the intracellular calcium level using FDSS kinetic plate reader system.
Tox21 Assay Protocol Summary:
HTR2A-CHO cells were dispensed at 2000 cells/3uL/well in 1536-well black-clear bottom plates using a Multidrop Dispenser. After the assay plates were incubated at a 37 C/5% CO2 incubator for 18 h, 3 uL of Dye Loading Buffer was transferred to the assay plate by a Flying Reagent Dispenser. The assay plates were incubated at 37 C for 1h. For antagonist mode, 23 nL of compounds dissolved in DMSO, positive controls or DMSO only was transferred to the assay plate by a pin tool. After 5 min incubation at room temperature, 1.5 uL of 4-Iodo-2,5-dimethoxy-alpha-methylbenzeneethanamine hydrochloride (DOI) at 4nM was added to each well. The fluorescence intensity in the plates was measured using FDSS 7000EX kinetic plate reader for 3 min at 1 sec intervals.
(In qHTS, concentration-response curves come from the screen itself.)
On to `O=c1[nH]nc(-c2ccc([N+](=O)[O-])o2)o1`, for which the “activity, negative = inhibition” value was 7.07%.
On to `CCCCC[C@H](O)/C=C/[C@H]1[C@H](O)CC(=O)[C@@H]1C/C=C\CCCC(=O)O`, for which the “activity, negative = inhibition” value is -13.2% [at 28.5 µM].
On to `COc1ccc(CCO)cc1`, for which the “activity, negative = inhibition” value is 31.2%.
Take `CC[C@@]1(c2ccccc2)NC(=O)N(C)C1=O`: the “activity, negative = inhibition” value is -4.63% [at 28.5 µM].
Regarding `O=C(/C=C/c1ccccc1)OCCc1ccccc1`, the “activity, negative = inhibition” value is -5.2%.
For the compound `Cc1nnc(SCC2=C(C(=O)O)N3C(=O)[C@@H](NC(=O)Cn4cnnn4)[C@H]3SC2)s1`, the “activity, negative = inhibition” value is 22.3% [at 28.5 µM].
As for `CC(Cc1cccc(C(F)(F)F)c1)NCCOC(=O)c1ccccc1` (stereo not given), the Potency is 20.5 µM (active).
For `Cc1ccc(C#N)cc1`, the “activity, negative = inhibition” value is 15%.
On to `CCC(CN)=C(c1ccccc1)c1ccccc1`, for which the “activity, negative = inhibition” value is -33.9% [at 28.5 µM].
Consider `CCC(CC)Nc1ccc(C)c(C)c1`, for which the “activity, negative = inhibition” value is -16.1%.
On to `Cc1ccc(O)c(C(=O)c2ccccc2)c1`, for which the “activity, negative = inhibition” value was 2.42%.
On to `S=C([S-])NCCNC(=S)[S-].S=C([S-])NCCNC(=S)[S-].[Mn+2].[Zn+2]`, for which the “activity, negative = inhibition” value was -11% [at 28.5 µM].
Regarding `COc1ccc(/C=C/c2cc(OC)cc(=O)o2)cc1`, the Potency was 9.64 µM (active).
In the case of `COc1ccc2cc1Oc1ccc(cc1)C[C@H]1c3c(cc4c(c3Oc3cc5c(cc3OC)CCN(C)[C@@H]5C2)OCO4)CCN1C`, the “activity, negative = inhibition” value was -2.77% [at 28.5 µM].
As for `CC(C)n1nc(-c2cc3cc(O)ccc3[nH]2)c2c(N)ncnc21`, the “activity, negative = inhibition” value is 77.7% [at 28.5 µM].
Turning to `COC(=O)c1ccccc1OC`, the “activity, negative = inhibition” value is -2.67%.
The same measure, in the same setting: the figure for `CCOC(=O)c1ccc(C#Cc2ccc3c(c2)C(C)(C)CCS3)nc1` is 11.5% [at 28.5 µM]; for `CC(O)C1CCCCC1` (stereo not given) it is 8.98%; for `C=CC(=O)OCCOc1ccccc1` it is -0.095%.
For the compound `COc1ccc2c(c1)c(CC(=O)OC/C=C(\C)CC/C=C(\C)CCC=C(C)C)c(C)n2C(=O)c1ccc(Cl)cc1`, the “activity, negative = inhibition” value was 1.74% [at 28.5 µM].
Regarding `CCCCOC(=O)CCCCC(=O)OCCCC`, the “activity, negative = inhibition” value was -5.49%.
Still for that read-out and setting: to `c1ccc2c(c1)ccc1c3ccccc3ccc21` belongs 24.8% [at 28.5 µM]; to `C[C@@H]1CC[C@H]2C(C)(C)[C@H]3C[C@@]12CC[C@@]3(C)O`, 147%.
Still for that read-out and setting: to `O=C(Oc1ccccc1)c1ccc2ccccc2c1O` belongs 0.996%.
On to `CN(C)CCCN(C)C`, for which the activity, negative = inhibition was 12.1% [at 5.62 µM].
For `COC(=O)[C@H]1[C@H]2C[C@@H]3c4[nH]c5cc(OC)ccc5c4CCN3C[C@H]2C[C@@H](OC(=O)/C=C/c2ccc(O)c(OC)c2)[C@@H]1OC`, the “activity, negative = inhibition” value is 429% [at 28.5 µM].
Take `C=C[C@](C)(O)CC[C@@H]1[C@@]2(C)CCCC(C)(C)[C@@H]2CC[C@@]1(C)O`: the “activity, negative = inhibition” value was 3.53%.
Same read-out and setting: the figure for `CCN(CC)c1cccc(O)c1` is 8.59%.
On the same count and under the same terms, to `C=C(C)C(=O)OCCO` belongs 57%.
On the same count and under the same terms, to `O=C(O)c1nc(Cl)c(Cl)c(Cl)c1Cl` belongs -0.458%.
On to `O=C1c2ccccc2-c2ccccc21`, for which the “activity, negative = inhibition” value is -12.6%.
In the case of `Nc1ccc(F)cc1`, the “activity, negative = inhibition” value is -6.23%.
For `CCCCN1C(=O)c2ccccc2C1=O`, the “activity, negative = inhibition” value was 3.26%.
The same measure, in the same setting: to `CC(=O)Nc1ccc(S(=O)(=O)Nc2ccc([N+](=O)[O-])cc2)cc1` belongs -5.44% [at 28.5 µM].
Consider `NC(=O)n1c(O)c(C(=O)c2cccs2)c2cc(Cl)ccc21`, for which the “activity, negative = inhibition” value is 9.67% [at 28.5 µM].
Consider `CC(CN=Cc1ccccc1O)N=Cc1ccccc1O` (stereo not given), for which the “activity, negative = inhibition” value is -28.7%.
As to `C=CC(=O)OCC(C)OCC(C)OCC(C)OC(=O)C=C` (stereo not given), the “activity, negative = inhibition” value is 6.47%.
For the compound `CCCc1ccc(OCC(=O)N2CCN(C(=O)COc3ccc(CCC)cc3OC)CC2)c(OC)c1`, the “activity, negative = inhibition” value was 15.9% [at 28.5 µM].
As for `CNCc1cc(F)ccc1Oc1ccc(Cl)c(Cl)c1`, the Potency is 0.266 µM (active).
Turning to `CN(C)c1ccc(C2(c3ccc(N(C)C)cc3)OC(=O)c3cc(N(C)C)ccc32)cc1`, the “activity, negative = inhibition” value was 11.9%.
